Screening results as filed in PubChem BioAssay.
MBD2 inh: blocks human MBD2 binding to methylated DNA | Q9UBB5 | TR-FRET, MBD2 binding to methylated oligonucleotide | inhibition, % at 4.4 µM | hit rate 0.31% among 370,000 | AID 686964; in the data active = inhibition above about 13%
UHRF1 binding: UHRF1 methyl-DNA binding inhibition. hit rate 0.75% among 370,000. UHRF1 binding to methylated oligo, TR-FRET. inhibition, % at 4.4 µM. Q96T88. AID 687016; in the data active = inhibition above about 21%;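 note: UHRF1 SRA domain binding a hemimethylated CpG hairpin DNA probe; 0% = median of test compound wells and 100% = reference inhibitor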
LEDGF integ inh: blocks HIV-1 LEDGF/p75-dependent DNA integration. TR-FRET IN-LEDGF/p75 DNA integration, Eu/Cy5. inhibition, % at 3.7 µM. hit rate 0.64% among 370,000. AID 743269;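 active = inhibition above the screen-wide mean plus 3 SD, cut at about 13% in these data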;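 note: signal is the Cy5 over europium emission ratio at 671 and 618 nm; 0% = plate median of compound wells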
proKLK7 act: activators of human kallikrein-7 zymogen | P49862 | purified proKLK7, EDANS-DABCYL substrate fluorescence; 100% is mature enzyme control, 0% vehicle | activation, % at 7 µM | hit rate 0.9% among 370,000 | AID 652039;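 active = activation above the mean of all tested compounds plus 3 SD, computed per campaign excluding outliers beyond control limits, cut at about 13% in these data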
Neddyl block: inhibitors of human cullin neddylation; P61081+Q13564; TR-FRET cullin neddylation, biochemical; calls only at 25 µM; hit rate 0.58% among 360,000; in the data active = inhibition above about 36%
Rin1 Abl inh: human Rin1-Abl interaction inhibition; TR-FRET Rin1/Abl binding, biochemical; AID 588664; P00519+Q13671; hit rate 0.4% among 360,000; inhibition, % at 7.35 µM; in the data active = inhibition above about 5%, passing the limit was not always enough
proKLK7 act conf: proKLK7 activation, confirmation. shares compounds with proKLK7 act. purified proKLK7, EDANS-DABCYL substrate fluorescence; scaled: vehicle 0, mature enzyme 100. activation, % at 7 µM. hit rate 68% among 3,200;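 active = activation, as change over the incubation, above the mean of all tested compounds plus 3 SD, cut at about 13% in these data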
EDANS-DABCYL int: counter-screen for kallikrein-7 activators: EDANS-DABCYL optical interference. activation, % at 7 µM. hit rate 80% among 3,200. shares compounds with proKLK7 act. EDANS-DABCYL substrate fluorescence interference, no enzyme, 4 h; solvent 0%, active enzyme control 100%;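 active = activation above the all-compound mean plus 3 SD, ignoring values outside control-based bounds, cut at about 4.8% in these data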;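 note: value is the 4 h activation minus the activation read at time zero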
K7 EDANS ctr: optically interferes with EDANS-DABCYL fluorescence, kallikrein-7 activator counter-screen; shares compounds with proKLK7 act; EDANS-DABCYL peptide fluorescence interference, no enzyme; EC50, µM; hit rate 20% among 250;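 active = compounds that raise the fluorescence signal in this interference counterscreen, with EC50 at or below 10 µM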;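 note: intact quenched peptide substrate alone read at 355 nm excitation and 520 nm emission; signal is fluorescence gain from T0 to T4 after four hours at room temperature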
UHRF1 ctr MBD2: inhibits human UHRF1 binding to methylated oligonucleotide, MBD2 counter-screen. TR-FRET. inhibition, % at 4.4 µM. AID 720530. hit rate 25% among 1,000. shares compounds with MBD2 inh; in the data active = inhibition above about 21%;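 note: UHRF1 SRA domain binding a labeled hemimethylated CpG hairpin DNA; 0% = vehicle only and 100% = reference inhibitor with vehicle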
MBD2 DBD conf: confirmation of human MBD2-DBD methylated oligonucleotide binding inhibitors | shares compounds with MBD2 inh | TR-FRET MBD2-DBD binding to methylated oligonucleotide | inhibition, % at 4.4 µM | hit rate 26% among 1,000
IN multimer act: counter-screen for LEDGF/p75 integration inhibitors: HIV-1 integrase multimerization activators. hit rate 17% among 2,000. AID 1053131. TR-FRET HIV-1 integrase multimerization, biochemical. shares compounds with LEDGF integ inh. activation, % at 7.7 µM; in the data active = activation above about 8.9%
TR-FRET interf: counter-screen for LEDGF/p75 integration inhibitors: TR-FRET optical interference; inhibition, % at 7.7 µM; 2,000 tested, under 10 active; shares compounds with LEDGF integ inh; TR-FRET optical interference counterscreen, HIV-1 IN multimerization;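 active = inhibition above the mean over all tested compounds plus 3 SD, which no compound reached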;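 note: 0% = integrase with antibodies and DMSO and 100% = antibodies without integrase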
LEDGF integ conf: confirmation of HIV-1 LEDGF/p75-dependent integration inhibitors; hit rate 36% among 2,000; inhibition, % at 3.7 µM; shares compounds with LEDGF integ inh; TR-FRET LEDGF/p75-dependent HIV-1 integration, biochemical
Numbers without * were called inactive; i = inactive; / = not tested or not shown. An excerpt weighted towards active compounds, which were near 3.1% of everything screened. Cut-off read from the data, not from the text of the source, unless noted: active = inhibition above about 14%; inactive = the rest.

SMILES	MBD2 inh	UHRF1 binding	LEDGF integ inh	proKLK7 act	Neddyl block	Rin1 Abl inh	UHRF1 ctr MBD2	MBD2 DBD conf	others
CS(=O)(=O)N1Cc2cc(Br)ccc2-n2nncc2C1	-5	0	1	0	/	/	/	/
CN1C[C@H](CO)C=C2c3cccc4[nH]cc(c34)C[C@H]21	-5	-5	16*	39*	/	-12	/	/	proKLK7 act conf=30*;EDANS-DABCYL int=25*;K7 EDANS ctr=>70;IN multimer act=1;TR-FRET interf=-4;LEDGF integ conf=3
Cc1ccc2ccccc2c1NC(=O)CNC1CCCCC1	18*	0	0	0	i	1	4	5
COC1C(C)OC(OC2CC(C)(O)Cc3cc4c(c(O)c32)C(=O)c2c(O)cc3c(c2C4=O)OC2OC3(C)C(O)C(N(C)C)C2O)C(OC)C1(C)OC (stereo unspecified)	107*	97*	3	2	i	-3	102*	109*
CCOP(=O)(OCC)Oc1cc(C)c(N(C)C)c(C)c1	4	-8	1	0	i	-1	/	/
COC(=O)C1=C(c2ccc(F)cc2OCc2ccccc2)C[C@@H]2CC[C@H]1N2C(=O)NCCOc1ccccc1Cl	16*	1	-2	0	i	1	-3	2
O=C(NCCN1CCC2(CC1)C(=O)NCN2c1ccccc1)c1ccc(OC(F)(F)F)cc1	10	7	1	0	/	/	/	/
CN1CCCN(c2ccc([N+](=O)[O-])nc2)CC1	1	-1	-1	1	i	-6	/	/
Clc1ccc(CNCCc2ccc3c(c2)OCO3)cc1	0	-1	3	0	i	-1	/	/
Cc1ccc(-c2cc(-c3ccccc3)cc(-c3ccccc3)[n+]2-c2ccccc2C(=O)O)cc1	19*	21*	3	3	/	0	12	28*
Cc1cc(OCC(=O)N2CCCN(C)CC2)ccc1Cl	1	0	7	0	i	-2	/	/
O=C(c1ccc(F)cc1)N1CCC2(CC1)OCCO2	-3	-2	2	1	i	0	/	/
COC(=O)C1=C(c2c(C)noc2C)C[C@@H]2CC[C@H]1N2C(=O)N1CCC(O)CC1	28*	0	0	0	i	-1	4	2
CN1C(=O)NC(=O)C2(CCCC2)C1=O	-3	-1	-3	0	i	-2	/	/
CN(C)[C@@H]1C(=O)C(C(N)=O)=C(O)[C@@]2(O)C(=O)C3=C(O)c4c(O)ccc(Cl)c4[C@@](C)(O)[C@H]3C[C@@H]12	-5	2	14*	13*	i	7	/	/	proKLK7 act conf=37*;EDANS-DABCYL int=35*;IN multimer act=6;TR-FRET interf=-29;LEDGF integ conf=5
